Consider eight compounds from PubChem BioAssay (NCATS).

Records with an inconclusive call do not appear. Calls of active or inactive are those of the source. Calls follow the shape of the dose curve; as a rule, active = well fitted curve in the direction sought with a large enough effect; inconclusive = small, poorly fitted or top-dose-only effect, or another doubt; inactive = no such curve, though single readings can be large; an effect the other way counts as inactive or inconclusive.

Experiment [1] concerns the target Ubiquitin carboxyl-terminal hydrolase 1 (Homo sapiens) (UniProt O94782). Put plainly: Inhibitors of USP1/UAF1: Pilot qHTS (AID 504865).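 Also: rhodamine fluorescence freed from ubiquitin-rhodamine substrate followed over time; top concentration of the series differs between compounds; nearly all actives have a fitted effect of over 35% in size.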 In outline: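 In 50mM HEPES pH 7.8 containing 0.5mM EDTA, 1mM TCEP, 0.1 mg/ml BSA and 0.01% Tween-20, 1nM USP1/UAF1 is exposed to compound for 15 min, then Ub-Rho (150nM final) is added and fluorescence is read over time.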
Background: Quantitative high-throughput screening tests each substance at several concentrations.

The nature of experiment [2]: S16 Schwann cell viability assay (CellTiter-Glo assay) (AID 624031).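 Also: native untransfected S16 rat Schwann cells; nearly all actives have a fitted effect of over 70% in size.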 In short, it runs like this: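 Following overnight culture in 10% FBS DMEM, parental S16 rat Schwann cells are dosed for 24 h at 37 °C. Viability is read as CellTiter-Glo luminescence and expressed as % activity relative to DMSO (0%) and no-cell wells.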
In general terms: ATP-based viability assays read luminescence as a measure of living cells.

A further experiment has as its system CP192. Put plainly: qHTS profiling for inhibitors of Plasmodium falciparum proliferation (AID 504749). Also: nearly all actives have a fitted effect of over 60% in size. Also: potency is read from the fitted curve at half-maximal effect. To be noted: P. falciparum in erythrocytes, SYBR Green DNA, 72 h; series mostly up to 28.7 µM. In outline: (§1)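 Readout was DNA-dye fluorescence from lysed cultures, ex 485/em 535 nm. Parasitized red cells had grown 72 h with compound; data scaled between 0.29 uM artemisinin and DMSO wells and corrected using vehicle-only plates.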

In a further experiment the test system is CP194. The description is as above. The conditions noted are these: P. falciparum in erythrocytes, SYBR Green DNA, 72 h; series mostly up to 28.7 µM. In outline:
as §1

The next experiment deals with CP201. Described as above. The conditions noted are these: P. falciparum in erythrocytes, SYBR Green DNA, 72 h; series mostly up to 28.7 µM. In outline:
as §1

Another experiment concerns CP203. Described as above. The conditions noted are these: P. falciparum in erythrocytes, SYBR Green DNA, 72 h; series mostly up to 28.7 µM. In short, it runs like this: as §1
A further experiment has as its system CP211. Described as above. The conditions noted are these: P. falciparum in erythrocytes, SYBR Green DNA, 72 h; series mostly up to 28.7 µM. In short, it runs like this: as §1
In another experiment the test system is CP260. The experiment is described as above. To be noted: P. falciparum in erythrocytes, SYBR Green DNA, 72 h; series mostly up to 28.7 µM. In outline: as §1
For a further experiment, the system named is CP262. The experiment is described as above. The conditions noted are these: P. falciparum in erythrocytes, SYBR Green DNA, 72 h; series mostly up to 28.7 µM. In outline:
as §1

Another experiment relates to CP297. Described as above. To be noted: P. falciparum in erythrocytes, SYBR Green DNA, 72 h; series mostly up to 28.7 µM. In outline:
as §1

Another experiment has as its system CP315. Described as above. To be noted: P. falciparum in erythrocytes, SYBR Green DNA, 72 h; series mostly up to 28.7 µM. In outline:
as §1

The subject of another experiment is DFO2036. The description is as above. To be noted: P. falciparum in erythrocytes, SYBR Green DNA, 72 h; series mostly up to 28.7 µM. In short, it runs like this: as §1
The test system of the next experiment is DIV14. The description is as above. The conditions noted are these: P. falciparum in erythrocytes, SYBR Green DNA, 72 h; series mostly up to 28.7 µM. In outline:
as §1

For another experiment, the system named is DIV30. Described as above. To be noted: P. falciparum in erythrocytes, SYBR Green DNA, 72 h; series mostly up to 28.7 µM. In short, it runs like this:
as §1

The next experiment deals with Dd2. The experiment is described as above. To be noted: P. falciparum in erythrocytes, SYBR Green DNA, 72 h; series mostly up to 28.7 µM. In outline: as §1
The next experiment has as its system GB4. The description is as above. The conditions noted are these: P. falciparum in erythrocytes, SYBR Green DNA, 72 h; series mostly up to 28.7 µM. In short, it runs like this:
as §1

A further experiment deals with ICS. The experiment is described as above. The conditions noted are these: P. falciparum in erythrocytes, SYBR Green DNA, 72 h; series mostly up to 28.7 µM. In short, it runs like this: as §1
A further experiment relates to P94_40. The description is as above. The conditions noted are these: P. falciparum in erythrocytes, SYBR Green DNA, 72 h; series mostly up to 28.7 µM. In outline:
as §1

A further experiment has as its system PAD. The experiment is described as above. To be noted: P. falciparum in erythrocytes, SYBR Green DNA, 72 h; series mostly up to 28.7 µM. In short, it runs like this: as §1
The test system of another experiment is PC15. The experiment is described as above. The conditions noted are these: P. falciparum in erythrocytes, SYBR Green DNA, 72 h; series mostly up to 28.7 µM. In short, it runs like this: as §1

Sequence of Ubiquitin carboxyl-terminal hydrolase 1 (Homo sapiens) (O94782 whole entry, looked up): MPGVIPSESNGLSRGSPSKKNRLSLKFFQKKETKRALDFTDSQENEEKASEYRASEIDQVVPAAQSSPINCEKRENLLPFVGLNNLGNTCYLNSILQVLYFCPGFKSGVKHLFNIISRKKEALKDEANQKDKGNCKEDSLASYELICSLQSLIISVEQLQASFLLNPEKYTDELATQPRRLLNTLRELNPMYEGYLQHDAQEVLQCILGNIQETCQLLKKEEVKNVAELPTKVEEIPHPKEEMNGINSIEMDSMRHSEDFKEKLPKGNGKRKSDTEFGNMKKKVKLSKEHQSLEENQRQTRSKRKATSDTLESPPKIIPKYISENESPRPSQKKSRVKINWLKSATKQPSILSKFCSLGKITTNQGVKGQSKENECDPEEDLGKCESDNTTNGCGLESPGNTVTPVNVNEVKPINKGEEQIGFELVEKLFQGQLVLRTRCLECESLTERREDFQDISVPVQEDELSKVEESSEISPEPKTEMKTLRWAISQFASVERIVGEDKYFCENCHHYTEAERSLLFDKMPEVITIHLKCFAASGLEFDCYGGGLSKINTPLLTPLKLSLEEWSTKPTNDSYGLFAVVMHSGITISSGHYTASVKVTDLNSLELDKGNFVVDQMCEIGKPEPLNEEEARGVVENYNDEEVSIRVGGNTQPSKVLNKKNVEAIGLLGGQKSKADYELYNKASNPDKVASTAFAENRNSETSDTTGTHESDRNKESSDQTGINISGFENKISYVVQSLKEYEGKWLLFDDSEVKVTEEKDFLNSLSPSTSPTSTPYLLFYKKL

As for `CC1OC(O[C@H]2C[C@@H](O)[C@]3(CO)[C@@H]4C(CC[C@]3(O)C2)[C@@]2(O)CC[C@H](C3=CC(=O)OC3)[C@@]2(C)C[C@H]4O)C(O)C(O)C1O` (stereo partly drawn), the Potency result (in [1]; in [2]; in the experiment on CP192; with CP194; in the experiment on CP201; in the experiment with CP203) was “inactive” in each case. The Potency entry with CP211, in the experiment with CP260, in the experiment with CP262, in the experiment on CP297, in the experiment with CP315 and with DFO2036 was “inactive” each time. For the same compound, the Potency entry with DIV14, in the experiment on DIV30, with Dd2, in the experiment with GB4, with ICS and in the experiment on P94_40 was “inactive” each time. Further, the Potency result in the experiment with PAD was “inactive”.

For the compound `Cc1ccc2c(c1)[C@@H]1CN(C)CC[C@H]1N2`, the Potency entry (in [1]; in experiment [2]; with CP192; with CP194; in the experiment with CP201; with CP203) was “inactive” throughout. Moreover, the Potency entry in the experiment on CP211, in the experiment with CP260, in the experiment on CP262, in the experiment on CP297, with CP315 and with DFO2036 was “inactive” each time. Further, the Potency entry with DIV14, in the experiment with Dd2, in the experiment with ICS, in the experiment with P94_40, in the experiment on PAD and in the experiment on PC15 was “inactive” throughout.

For the compound `C=C1Nc2ccccc2C(=O)N1c1ccccc1C`, the Potency result (in experiment [1]; in experiment [2]; in the experiment with CP192; with CP194; in the experiment with CP201; in the experiment with CP203) was “inactive” throughout. Further, the Potency entry with CP211, in the experiment on CP260, in the experiment on CP262, in the experiment with CP297, in the experiment with CP315 and in the experiment on DFO2036 was “inactive” in each case. For the same compound, the Potency result in the experiment with DIV14, in the experiment with DIV30, in the experiment on Dd2, with GB4, in the experiment with ICS and in the experiment with P94_40 was “inactive” throughout. In addition, the Potency entry with PAD and in the experiment on PC15 was “inactive” throughout.

In the case of `CC12CCC3C4CCC(=O)C(O)=C4CCC3C1CCC2OC(=O)CCC1CCCC1` (stereo not drawn), the Potency result (in experiment [1]; in [2]; in the experiment on CP192; in the experiment with CP194; with CP201; in the experiment on CP203) was “inactive” each time. The Potency result in the experiment on CP211, with CP260, with CP262, in the experiment with CP297, in the experiment on CP315 and with DFO2036 was “inactive” each time. Further, the Potency entry with DIV14, in the experiment on DIV30, with GB4, in the experiment on P94_40, in the experiment on PAD and with PC15 was “inactive” in each case.

On to `Cc1cc(C)cc(C(=O)OC2CC3CCC(C2)N3C)c1` (stereo not drawn), for which the Potency result (in [1]; in the experiment with CP192; in the experiment on CP194; with CP201; in the experiment on CP203; with CP211) was “inactive” throughout. Also, the Potency result in the experiment with CP260, in the experiment on CP262, with CP297, in the experiment on CP315, in the experiment on DFO2036 and in the experiment with DIV30 was “inactive” throughout. Besides, the Potency entry in the experiment with GB4 and with P94_40 was “inactive” throughout. In addition, in the experiment with DIV14, the Potency was 7.57 µM (active).

As to `CC(Cc1ccccc1)N(C)C` (stereo not drawn), the Potency entry (in [1]; in [2]; in the experiment with CP192; in the experiment with CP194; in the experiment on CP201; in the experiment on CP203) was “inactive” each time. For the same compound, the Potency result with CP211, in the experiment on CP260, in the experiment with CP297, with CP315, in the experiment on DFO2036 and with DIV14 was “inactive” in each case. The Potency entry with DIV30, in the experiment on Dd2, in the experiment on ICS, with P94_40, in the experiment on PAD and in the experiment on PC15 was “inactive” in each case.

As to `CN1C2CCC1C(C(=O)O)C(OC(=O)c1ccccc1)C2` (stereo not drawn), the Potency entry (in [1]; in [2]; in the experiment on CP192; in the experiment with CP194; in the experiment on CP201; with CP203) was “inactive” each time. In addition, the Potency entry with CP211, in the experiment with CP260, in the experiment with CP262, with CP297, with CP315 and in the experiment on DFO2036 was “inactive” throughout. Also, the Potency entry in the experiment with DIV14, with DIV30, with Dd2, with GB4, in the experiment on ICS and in the experiment on P94_40 was “inactive” each time. Besides, the Potency result in the experiment on PAD and with PC15 was “inactive” in each case.

Regarding `[S]=[Sb][S][Sb]=[S]`, the Potency entry (in experiment [1]; in experiment [2]; with CP192; with CP194; in the experiment on CP201; in the experiment on CP203) was “inactive” each time. For the same compound, the Potency entry with CP211, in the experiment with CP260, with CP262, with CP297, in the experiment with CP315 and in the experiment on DFO2036 was “inactive” throughout. Moreover, the Potency result with DIV14, in the experiment with DIV30, in the experiment with Dd2, in the experiment with GB4, with ICS and in the experiment with P94_40 was “inactive” each time. Also, the Potency result in the experiment on PAD and in the experiment on PC15 was “inactive” in each case.
